A selection: hits, their analogues and other compounds. The true share with any hit is near 21%.
RORg inh – qHTS for inhibitors of ROR gamma transcriptional activity; 310,000 tested, 5.4% active; Drosophila S2 Gal4-RORgamma UAS-luciferase reporter, 20 h; Potency, µM (series often up to 53.6 µM), actives largely listed as inhibitors; also: nearly all actives have a fitted effect of over 60% in size
Target sequence (P51450 whole entry, looked up, the tested form may be a part): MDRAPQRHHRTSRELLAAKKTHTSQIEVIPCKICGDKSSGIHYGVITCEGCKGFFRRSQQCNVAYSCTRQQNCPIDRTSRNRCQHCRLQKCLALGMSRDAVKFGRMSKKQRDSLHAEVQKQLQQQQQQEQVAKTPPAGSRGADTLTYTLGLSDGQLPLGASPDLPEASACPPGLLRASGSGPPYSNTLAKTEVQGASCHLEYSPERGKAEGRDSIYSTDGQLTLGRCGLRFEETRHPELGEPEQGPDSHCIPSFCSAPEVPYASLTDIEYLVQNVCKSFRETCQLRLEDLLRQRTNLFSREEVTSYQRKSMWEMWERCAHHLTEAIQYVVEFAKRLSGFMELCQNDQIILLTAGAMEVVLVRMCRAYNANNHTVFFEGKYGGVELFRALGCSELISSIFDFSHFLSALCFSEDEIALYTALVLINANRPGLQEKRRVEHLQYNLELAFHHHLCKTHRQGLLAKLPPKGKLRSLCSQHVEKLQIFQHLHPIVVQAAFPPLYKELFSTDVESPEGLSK
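A Gal4/UAS one-hybrid system in insect cells: metallothionein-promoter Gal4–ROR gamma fusion plus Photinus luciferase reporter. Copper sulfate 700 uM final, 20 hr ambient incubation, luminescent detection after 10 min with reagent.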
ELG1 repair inh – qHTS screen for small molecules that inhibit ELG1-dependent DNA repair in human embryonic kidney (HEK293T) cells expressing luciferase-tagged ELG1; HEK293T ELG1-luciferase reporter, luminescence, 16 h; DNA damage induced by 5-fluorouridine; Potency, µM (highest dose often 46.1 µM), most hits filed as inhibitors; 330,000 tested, 2.3% active; AID 504467, 2011; also: nearly all actives have a fitted effect of over 55% in size
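Cells (2,000 per well) received 5-fluorouridine plus test compound or DMSO and were incubated 16 hr at 37 °C, 5% CO2. Luciferase activity was read by luminescence 30 min after ONE-Glo addition; signal suppression marked inhibition of damage-induced ELG1 function.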
DT40 TDP1 CPT – qHTS for Inhibitors of human tyrosyl-DNA phosphodiesterase 1 (TDP1): qHTS in cells in presence of CPT. Potency, µM (top dose mostly 46.2 µM), hits mostly inhibitors. 420,000 tested, 12% active. AID 686979, 2013. chicken DT40 Tdp1-/-;hTDP1 cells + 20 nM CPT, ATP luminescence, 48 h; also: nearly all actives have a fitted effect of over 55% in size
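Chicken DT40 Tdp1-/- cells stably complemented with human TDP1 were seeded at 400 cells/well in medium containing 20 nM camptothecin, exposed to pin-transferred compounds, and grown at 37 °C for at least 48 hr. Viability was read as ATP luminescence.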
Gal4-VP16 FLuc – VP16 counterscreen qHTS for inhibitors of ROR gamma transcriptional activity; Drosophila S2 Gal4-VP16 UAS-luciferase, luminescence, 20 h; Potency, µM (titrated, usually from 53.6 µM), most hits filed as inhibitors; 310,000 tested, 3.5% active;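 also: Gal4-VP16 expression switched on by copper sulfate through the metallothionein promoter; nearly all actives have a fitted effect of over 50% in size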
IL-1B inflam inh – qHTS for Inhibitors of Inflammasome Signaling: IL-1-beta AlphaLISA Primary Screen; 360,000 tested, 4.7% active; THP-1 LPS/ATP IL-1B secretion, AlphaLISA, 16 h; active compounds read low; AID 743279, 2014; activity change, % at 57.5 µM; in the data active = activity change below about -50%; inconclusive = mostly about -30% to -49%
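THP-1 cells pretreated 1 hr with compounds (up to 57.5 uM final), then stimulated with LPS (250 ng/mL final) plus ATP (1.25 mM final); secreted IL-1B measured by AlphaLISA after 16 hr, decreased signal indicating inhibition.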
TDP1 cell noCPT – qHTS for Inhibitors of human tyrosyl-DNA phosphodiesterase 1 (TDP1): qHTS in cells in absence of CPT; DT40 Tdp1-/- hTDP1 cells, no CPT, ATP luminescence, 48 h; Potency, µM (titrated, usually from 46.2 µM), most hits filed as inhibitors; 420,000 tested, 15% active; AID 686978, 2013; also: nearly all actives have a fitted effect of over 55% in size
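Readout: luminescence from CellTiter-Glo after 30 min in the dark at RT. Cells: DT40 Tdp1-/- with stable hTDP1, 400/well. Exposure: compounds alone, ≥48 hr, 37 °C.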
Hits are given with their value; – = inactive; ? = inconclusive; · = no result shown; [ ] = another dose, or the depositor's remark. Unless noted, calls follow the shape of the dose curve; as a rule, active = well fitted curve in the direction sought with a large enough effect; inconclusive = small, poorly fitted or top-dose-only effect, or another doubt; inactive = no such curve, though single readings can be large; an effect the other way counts as inactive or inconclusive.

SMILES	RORg inh	ELG1 repair inh	DT40 TDP1 CPT	Gal4-VP16 FLuc	IL-1B inflam inh	TDP1 cell noCPT
COc1ccc2[nH]c(=O)c(CN(Cc3cccs3)C(=S)NCC3CCCO3)cc2c1 (centres undefined)	–	23.1µM	23.1µM	–	–	23.1µM
O=C(O)c1ccc(N2C(=O)CC(N3C(=O)/C(=C/c4ccc(Cl)cc4)SC3=S)C2=O)cc1 (centres undefined)	–	–	?	–	–	?
CCOC(=O)CCS(=O)(=O)c1nc(-c2ccccc2)cc(C(F)(F)F)n1	–	?	0.41µM	?	-99	0.65µM
O=C(NC1CC1)c1ccc2c(c1)N(Cc1ccccc1)CCS2	–	–	?	–	–	–
O=C(NCc1ccco1)c1ccc2c(c1)OCCO2	–	?	–	–	–	–
FC(F)(F)c1ccccc1NC(=S)NN=C1CCCCCC1	4.5µM	–	?	?	–	?
COc1ccc(C(=O)O/N=C(\N)c2ccccc2)cc1OC	–	?	?	–	–	–
CCOC(=O)c1sc(NC(=O)C2CCC2)cc1C	–	?	–	–	?	21µM
COc1ccc(-c2nc3ccccc3n3c(-c4cccc(C)c4)c4c(=O)n(C)c(=O)n(C)c4c23)cc1OC	·	·	16.4µM	·	·	18.4µM
Cc1ccc(OCc2nc(-c3ccc(C(=O)NCCc4ccc(Cl)cc4)cc3)oc2C)cc1	·	·	?	·	·	–
COc1cc(NC(=O)c2ccccc2Cl)c(OC)cc1NC(=O)CN1CCOCC1	–	–	?	–	-73.6	?
COc1ccccc1-c1ccc2ncnc(N3CCNCC3)c2c1	–	·	?	–	·	–
O=C(/C=C/c1ccc(F)cc1)NC(=S)NNC(=O)[C@H]1C[C@@H]1c1ccccc1	?	?	?	–	–	23µM
Cc1ccc2ccc(C(Nc3ccccc3)c3ccccc3)c(O)c2n1 (centres undefined)	·	·	10.3µM	·	–	6.51µM
O=C(Nc1ccccc1N1CCN(C(=O)c2ccccc2)CC1)c1ccc(Br)o1	?	–	?	–	–	20.6µM
CC(C)(C)OC(=O)NCc1ccc(CNC(=O)c2nc[nH]c2C(=O)N2CCN(c3ccccc3)CC2)cc1	·	?	?	·	–	26µM
O=[N+]([O-])c1ccc(/C=N/NC(=S)Nc2ccccc2)o1	?	?	15µM	?	–	23µM
CNC(=O)Nc1ccccc1F	–	–	–	–	–	–
O=c1cc(/C=C/c2ccc([N+](=O)[O-])cc2)c2ccccc2[nH]1	·	·	–	·	·	–
CC(C)n1cc(/C=N/Nc2ccc(C(=O)O)cc2)c2ccccc21	0.032µM	?	–	0.32µM	–	–
Cc1ccc(C)c2c1CCC(=Cc1ccccc1[N+](=O)[O-])C2=O	·	·	?	·	–	?
Nc1c(C(=O)N/N=C/c2cccnc2)oc2nc(-c3ccco3)cc(-c3ccco3)c12	–	2.91µM	2.91µM	–	–	0.461µM
CN(C)CCNC(=S)Nc1ccc(Br)cc1	–	?	–	–	–	–
O=C(c1cccs1)N1CCCC(c2nc3c(nnn3Cc3ccccc3)c(=O)[nH]2)C1 (centres undefined)	–	–	?	–	–	–
COc1cccc(NC(=O)CCC(=O)N2CC(C)Oc3ccc(C)cc32)c1 (centres undefined)	–	–	?	–	–	?
SMILES	RORg inh	ELG1 repair inh	DT40 TDP1 CPT	Gal4-VP16 FLuc	IL-1B inflam inh	TDP1 cell noCPT
Cc1cc(C(=O)N/N=C/c2cccc([N+](=O)[O-])c2)c2ccccc2n1	–	–	?	–	–	?
Fc1c(F)c(F)c(N/N=C/c2c[nH]c3ccccc23)c(F)c1F	–	?	?	–	-87	?
O=C(Nc1cccc(F)c1)N1CCC2(CC1)CCN(C(=O)c1cccc(F)c1)CC2	–	·	–	–	·	20.6µM
CCn1c(Cc2cccc3ccccc23)nnc1SCC(=O)Nc1nccs1	14.1µM	?	?	?	–	?
O=C1CSC(=S)N1Cc1cccnc1	?	–	4.6µM	?	-84	4.6µM
COc1ccc(NC(=O)c2c(NCc3sccc3C)sc3c2CCCCC3)c(OC)c1	·	·	3.3µM	·	·	3.3µM
COc1ccc(/C=N/NC(=O)c2cc(-c3cccn3C)n[nH]2)cc1OC	–	–	?	–	?	18.4µM
O=C(COC(=O)/C=C/c1cccc(C(F)(F)F)c1)NCc1cccs1	·	–	–	·	–	–
NNc1ccc2c(C(F)(F)F)cc(C(F)(F)F)nc2n1	13µM	–	?	–	–	?
O=C(NCCc1nc2ccc(Cl)cc2[nH]1)C1CCC(=O)N(Cc2cccc(F)c2)C1 (centres undefined)	–	–	–	–	–	–
Cc1c([N+](=O)[O-])cc(N2C(=O)C=CC2=O)cc1[N+](=O)[O-]	·	·	0.73µM	·	–	1.6µM
Cc1ccccc1OCC(=O)Nc1ccccc1C(=O)OCc1cc(=O)n2ccsc2n1	·	·	–	·	·	–
CCOCc1ccccc1Nc1ncnc2onc(-c3ccc(Cl)cc3)c12	·	·	–	·	·	?
Cc1ccc(NC(=O)N2CCN(C(=O)c3ccco3)CC2)cc1Cl	?	–	–	–	–	?
CC1CCN(C(=O)CSc2nnc3ccc(-c4cccnc4)nn23)CC1	·	–	–	·	-57	–
O=C(CSc1cn[nH]n1)Nc1ccc(Cl)cc1Cl	–	–	–	–	?	–
Oc1cccc(C(O)CNCc2ccc(-c3ccccc3)cc2)c1 (centres undefined)	–	?	18.4µM	–	-50.9	?
Cc1ccc(NC(=O)C2(C)CCN2C(=O)Cc2ccc(C(C)C)cc2)cc1 (centres undefined)	·	·	?	·	–	23µM
Cc1cccc(C)c1NC(=S)NC(=O)CCc1ccccc1	2.8µM	–	–	10µM	–	–
O=C(Nc1ccc2c(c1)CCC2)c1ccc(F)c(S(=O)(=O)N2CCOCC2)c1	?	–	?	–	–	23.1µM
COc1ccc(Cl)cc1NC(=O)CCc1nnc2ccc(N3CCC4(CC3)OCCO4)nn12	–	–	–	–	–	–
Cc1ccc(-c2nc(N3CCOCC3)sc2C(=O)N2CCCCC2)cc1	?	–	–	–	–	?
COc1cccc(CN(C)C(=O)c2cc(COc3c(F)cccc3F)on2)c1	–	–	–	–	–	–
COC(=O)c1[nH]c2cc(OC)ccc2c1NC(=O)CCN1CCN(c2ccccc2)CC1	–	–	?	–	–	?
